Results filed as inconclusive are left out. A number with no mark means an inactive call. Activity calls are given as the source filed them. Calls come from the whole dose curve; as a rule, active = well fitted activation curve with a large enough effect in the signal ratio, with a control signal flat (not every such curve was filed as active); inconclusive = small, poorly fitted or top-dose-only effect, or a change in a side signal; inactive = flat fitted curve, though single readings scatter; the % refers to the signal ratio.
assay: Confirmation Concentration-Response Assay for Cell signaling CRE-BLA (Fsk stim); conditions: CHO CRE-bla reporter (cAMP response element driving beta-lactamase), NKH477 EC10 stim, FRET ratio; series mostly up to 38.3 µM; activation: at the top concentration
Source text: NIH Molecular Libraries Screening Centers Network [MLSCN] NIH Chemical Genomics Center [NCGC] MLSCN Grant: 1X01MH079867-01 Assay Provider: Marshall W. Nirenberg, U.S. National Heart, Lung and Blood Institute CRE beta-lactamase Assay Overview Memories persist for different lengths of time, from seconds or minutes to a lifetime. There are two kinds of memory: short-term memory (STM) and long-term memory (LTM). STM lasts for minutes to hours, which maybe mediated by modifications of molecules involved in synaptic functions. LTM lasts for days or longer, and may be due to the formation of new synapses or restructuring of existing synapses. LTM, but not STM, requires gene transcription and synthesis of proteins. CREB (cyclic-AMP Responsive Element Binding Protein) is one of the candidates plays an important role for enhancement of some types of LTM. CREB, a family of transcription factors, regulates the transcription of genes containing cAMP Responsive Elements (CRE). CRE is a nucleotide sequence often found in the promoter regions of genes that are binding sites for CREB. Using a beta-lactamase reporter-gene under control of cAMP responsive element, a cell-based assay [CellSensor(TM) CRE-bla CHO developed by Invitrogen Corp.] was used to measure forskolin-induced signaling. The selected compounds were measured for their ability to modulate positively the action of EC10 NKH 477, a water soluble forskolin, on reporter gene activity. Compounds were screened in a titration series in 1536-well format. Positive modulators were identified based on the AC50 values derived from the screening data.
NCGC Assay Protocol Summary 2000 cells/5uL in Opti-MEM medium containing 0.5% dialyzed FBS, 0.1 mM NEAA, 1 mM sodium pyruvate and 10 mM HEPES was dispensed into 1536-well plates and cells were cultured at 37 degrees Celsius overnight. Next day 23 nL of compounds or DMSO were delivered to each well using a pin tool, and 1uL of EC10 level of NKH 477, or EC100 level of IBMX, a PDE inhibitor, in the present of NKH 477, or assay medium was added. And then the plates were incubated at 37 degrees Celsius for 3 hours. 1 uL of CCF4-dye mixture was added to each well. After incubated at room temperature for 2 hours the plates were measured on an EnVision plate reader at Excitation 405nm, Emission1=460nm and Emission 2=530nm. The %Activity was determined from the ratio of 460nm/530nm. Keywords: NIH Roadmap, MLSCN, MLSMR, qHTS, NCGC, CRE, beta-lactamase reporter-gene assay.

SMILES	Potency	activation [%]
O=S(=O)(Nc1cccc(-c2nc3cccnc3s2)c1)c1ccc2c(c1)OCCO2	10 µM (active)	–
COC(=O)Nc1nc2ccc(C(=O)c3cccs3)cc2[nH]1	0.794 µM (active)	–
Nc1nc(CSCc2ccccc2)nc(N2CCOCC2)n1	–	22.1
Cc1ccc(Nc2c3c(nc4ncnn24)CCC3)cc1	–	17.4
CN1C(=O)NC(c2ccccc2)C2=C1CN(Cc1ccccc1)C2=O (stereo not given)	–	-8.37

Source: PubChem BioAssay AID916 (National Center for Advancing Translational Sciences (NCATS), 2007)
